Screens: PubChem, National Center for Advancing Translational Sciences (NCATS)
Tau fil binding: tau filament binding; P10636; recombinant tau filaments, thioflavin S fluorescence, 15 h; filaments grown with octadecylsulfate alongside compound; Potency, µM (titrated, usually from 57.1 µM), without a hit: top-dose activity change, negative = inhibition; hit rate 2% among 71,000; AID 596;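 further: potency means the concentration at half of the fitted maximal effect; on the % scale 0 is the no-effect control and ±100 the full control effect; actives lower thioflavin S fluorescence by blocking filaments or displacing dye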
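Thioflavine S fluorescence (ex 450, em 510 nm) reports filaments formed from 1 uM human tau plus 30 uM ODS over 15 h at 37 C (10 mM HEPES pH 7.4, 100 mM NaCl, 5 mM DTT); compounds displacing dye or blocking filaments lower signal.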
DNA Pol III inh: DNA polymerase III holoenzyme inhibition. reconstituted DNA polymerase III holoenzyme replication, biochemical. Potency, µM (series often up to 57.1 µM), without a hit: at the top dose activity change, negative = inhibition. hit rate 0.25% among 71,000. AID 603; further: potency means the concentration at half of the fitted maximal effect; on the % scale 0 is the no-effect control and ±100 the full control effect
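Reconstituted *E. coli* holoenzyme (0.35 nM Pol III, 1 nM beta, 154 nM SSB, 2 nM primase) was preincubated with compound for 15 min at RT. Synthesis on 1.4 nM ssM13Gori ran 35 min, then was stopped with PicoGreen/EDTA and read as dsDNA fluorescence.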
BRCT inh green: blocks human BRCA1 BRCT binding to phosphopeptide, green readout; BRCA1 BRCT-phosphopeptide binding, green fluorescence polarization; Potency, µM (series often up to 76.9 µM), for inactives: at the top dose activity change, negative = inhibition, usual class: inhibitors; hit rate 0.05% among 75,000; AID 875;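 further: potency means the concentration at half of the fitted maximal effect; plate controls were peptide without protein for full effect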
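Fluorescence polarization: His-tagged BRCT (~35 kDa BRCA1 C-terminus, 250 nM) bound to 100 nM fluorescein-labeled phosphorylated 10-aa BACH1 peptide, pH 7.3 phosphate buffer with DTT and Tween 20. Compounds incubated 12 min at room temperature; inhibition read as lowered polarization.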
BRCT inh red: inhibitors of human BRCA1 BRCT-phosphoprotein interaction (red fluorophore) | BRCT-phosphopeptide binding, red fluorescence polarization | Potency, µM (highest dose often 76.9 µM), inactives show at the top dose activity change, negative = inhibition, actives largely listed as inhibitors | hit rate 0.03% among 75,000 | AID 892; further: on the % scale 0 is the no-effect control and ±100 the full control effect
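Rhodamine-labelled pBACH1 10-mer (100 nM) bound to BRCT domain (100 nM) at pH 7.3; compounds incubated 12 min room temperature, polarization read. Free peptide defines full inhibition; unlabelled decapeptide titrated as control.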
YjeE inh: inhibitors of E. coli YjeE (TsaE); purified YjeE enzyme, qHTS inhibition assay; P0AF67; hit rate 0.05% among 71,000; Potency, µM
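Fluorescence polarization of a BODIPY Texas Red–ADP probe (2 uM) bound to purified YjeE (10 uM) was read after 15 min room-temperature incubation with compounds. Loss of polarization marks inhibitors; ADP serves as titrated control.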
Hsp90 Hop PPI: changes Hsp90-Hop TPR2A binding signal, up or down. AlphaScreen TPR2A-His6 binding biotin-Hsp90 C-terminal peptide. Potency, µM (top dose mostly 57 µM), for inactives: at the top dose activity change, negative = inhibition. hit rate 0.44% among 71,000; active means well fitted curve in either direction with a large enough effect; inconclusive means small, poorly fitted or top-dose-only effect, or another doubt; further: potency means the concentration at half of the fitted maximal effect; on the % scale 0 is the no-effect control and ±100 the full control effect
Starred values were filed as active, the others as inactive; i = inactive; ? = inconclusive; . = no result shown; ! = repeats disagree; [ ] = another dose, or the depositor's remark. Sampled rows, rich in hits. Any-hit rate of the full collection: about 2.4%. Unless noted, the call rests on the fitted dose curve; in most records, active means well fitted curve in the direction sought with a large enough effect; inconclusive means small, poorly fitted or top-dose-only effect, or another doubt; inactive means no such curve, though single readings can be large; an effect the other way counts as inactive or inconclusive.

SMILES	Tau fil binding	DNA Pol III inh	BRCT inh green	BRCT inh red	YjeE inh	Hsp90 Hop PPI
Cc1ccc2c(c1N)C(=O)c1ccccc1C2=O	3.98µM*	-13.7%	3.7%	-2.8%	i	-20.4%
C=CCn1c(O)c(C(C)=Nc2ccc(N(CC)CC)cc2)c(=O)[nH]c1=O	15.8µM*	-4.5%	0.3%	-1.5%	i	-10.3%
C#CCN[C@@H](C)Cc1ccccc1	-9.6%	0.9%	-1.8%	-4.0%	i	-5.9%
O=[N+]([O-])c1cccc2ccccc12	8.4%	3.0%	0.0%	0.7%	i	-1.6%
CC(=O)[C@@H]1CC[C@@H]2[C@H]3CC[C@H]4C[C@@H](O)CC[C@]4(C)[C@@H]3C(=O)C[C@]21C	7.7%	0.1%	.	.	i	-6.3%
C=CCN1CC[C@]23c4c5ccc(O)c4O[C@@H]2C(=O)CC[C@@]3(O)[C@H]1C5	1.2%	-4.4%	-2.1%	1.0%	i	-6.6%
Cc1o[nH]c(=O)c1C[C@@H](N)C(=O)O	?	-2.4%	0.8%	0.7%	i	-2.0%
O=C(O)[C@H]1CCN1	-1.5%	3.2%	-1.2%	0.6%	i	-2.2%
NCCc1c[nH]c2ccccc12	3.2%	-8.5%	-0.1%[3.08 µM]	-2.3%	i	-7.3%
O=[N+]([O-])c1ccc2c3c(cccc13)CC2	25.1µM*	-6.6%	-2.7%	-2.4%	i	-6.7%
CCCCc1ccc2[nH]cc(CCN)c2c1	15.8µM*	-1.7%	-3.6%	0.3%	i	-3.7%
CC1=NCCc2c1[nH]c1cc(O)ccc21	236.4%	-4.4%	31.6µM*!	2.1%	i	-12.9%
COCCOC(=O)c1c(N)n(Cc2ccccc2)c2nc3ccccc3nc12	16.8%	-6.6%	-2.5%	-0.4%	i	11.3%
COCCCn1c(N)c(C(=O)NCCC(C)C)c2nc3ccccc3nc21	3.3%	-12.5%	-0.2%	-2.6%	i	25.1µM*
O=[As](O)(O)c1ccc(N=Nc2ccc(O)cc2)cc1	3.16µM*	-0.9%[11.4 µM]	-1.8%[15.4 µM]	-0.2%[15.4 µM]	i	-6.6%[11 µM]
Brc1ccc(Oc2ccc(Br)cc2Br)c(Br)c1	7.9%	11.3%	-5.7%	-2.0%	i	31.6µM*
Nc1ccc(N2CCN(Cc3ccccc3Cl)CC2)c(Cl)c1	25.1µM*	6.8%	0.4%	0.0%	i	-17.6%
COc1ccccc1N1CCN(Cc2ccccc2Cl)CC1	.	.	-1.9%	0.9%	.	.
O=C(O)c1ccccc1-c1c2cc(Br)c(=O)cc-2oc2[c]([Hg])c(O)c(Br)cc12	i	i	0.794µM*	1.58µM*	i	-7.7%[26 µM]
Cc1ccc(N=C=O)cc1N=C=O	57.0%	-4.9%	-0.8%	1.2%	i	-2.6%
COC[C@@H]1OC(=O)c2coc3c2[C@]1(C)C1=C(C3=O)[C@H]2CCC(=O)[C@]2(C)C[C@@H]1OC(C)=O	37.9%	7.8%	.	.	i	-9.3%
CN1CC[C@]2(C)c3cc(O)ccc3N(C)[C@@H]12	31.6µM*!	-5.3%	-1.2%[34.4 µM]	-0.3%[34.4 µM]	i	-1.6%
O=C(O)[C@@H]1[C@H](C(=O)O)[C@]2(Cl)C(Cl)=C(Cl)[C@@]1(Cl)C2(Cl)Cl	-7.5%[11.4 µM]	2µM*	-5.4%[15.4 µM]	-2.7%[15.4 µM]	i	-2.1%[11 µM]
CCCCCn1c(N)c(C(=O)NCCN2CCOCC2)c2nc3ccccc3nc21	54.8%	-0.7%	-1.0%	-0.7%	i	?
Cc1o[nH]c(=O)c1C[C@H](N)C(=O)O	31.6µM*!	1.6%	-0.3%	0.3%	i	0.6%
CCN(CC)c1ncnc2c1ncn2[C@@H]1O[C@@H](COP(=O)(O)OP(=O)(O)C(Br)(Br)P(=O)(O)O)[C@H](O)[C@@H]1O	-6.6%	-2.9%	-1.0%	1.1%	i	-20.7%
CN1C[C@@H](CNC(=O)OCc2ccccc2)C[C@H]2c3cccc4c3c(cn4C)C[C@@H]21	7.8%	-8.0%	.	.	i	-28.6%
